The full list was thinned out, with hits kept by preference.
TDP-43 rescue: inhibitors of TDP-43 toxicity in yeast; yeast TDP-43 toxicity rescue, BacTiter-Glo growth, 24 h; Potency, µM (top dose mostly 46.1 µM), hits mostly activators; actives 0.45% (n = 45,000); active = well fitted activation curve with a large enough effect; also: 0% is about no effect; nearly all actives have a fitted effect of over 55% in size
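TDP-43-expressing yeast, pregrown in raffinose, seeded at OD600 0.02 in galactose medium with compound for 24 hr at 30 deg C. Growth read by BacTiter-Glo luminescence, so rescue of toxicity appears as activation.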
Starred values were filed as active, the others as inactive. Potency is read from the fitted curve at half-maximal effect.

O=C(Nc1cc(S(=O)(=O)N2CCOCC2)ccc1Cl)c1cc2ccccc2o1 was read as TDP-43 rescue inactive.
COc1ccc(-c2nc(CNS(=O)(=O)c3ccc(C)cc3)cs2)cc1 was read as TDP-43 rescue inactive.
Cc1cccc(C2c3[nH]c4ccccc4c3CCN2C(=O)Cc2n[nH]c(C)n2)n1 (configuration not stated) was read as TDP-43 rescue inactive.
Screening Cc1ccc(S(=O)(=O)N2CCN(CN3C(=O)CC4(CCCC4)C3=O)CC2)cc1 returned TDP-43 rescue inactive.
For Cc1ccc(/C=C/C(=O)c2ccc(O)cc2)cc1 the results were TDP-43 rescue 16µM*.
`CCc1ccc(/C=N\n2cnnc2)cc1` gave TDP-43 rescue inactive.
`COc1cccc(/C=N/NC(=O)c2nc(-c3ccccc3)cc(-c3ccccc3)n2)c1O` gave TDP-43 rescue 13µM*.
Screening Cn1nccc1-c1coc2c(C(=O)NCC3CCOCC3)cccc12 returned TDP-43 rescue inactive.
`COc1cccc(NC(=O)c2cccc(C)c2[N+](=O)[O-])c1` gave TDP-43 rescue inactive.
For Cc1ccc(C(=O)N2CCCCC2C(=O)O)cc1S(=O)(=O)N1CCCCC1 (configuration not stated) the results were TDP-43 rescue inactive.
For Cc1cc(S(=O)(=O)N2c3ccc(F)cc3CCC2C)ccc1-n1cnnn1 (configuration not stated) the results were TDP-43 rescue inactive.
For CCCN(CC(=O)Nc1ccc(F)c(F)c1F)C(=O)c1ccc2c(c1)NC(=O)CS2 the results were TDP-43 rescue inactive.
`CN(Cc1ccc2ccccc2c1)C(=O)c1ccc(C(F)(F)F)cc1` gave TDP-43 rescue inactive.
Screening CCn1c(C)nc2cc(C(=O)N/N=C/c3cccc(OC)c3O)ccc21 returned TDP-43 rescue inactive.
`CCOC(=O)C1CCN(C(=O)C2CCCN2S(=O)(=O)c2ccc(Cl)cc2)CC1` (configuration not stated) gave TDP-43 rescue inactive.
Screening CC(NS(=O)(=O)c1ccc2c(c1)OCCO2)c1ccccc1 (configuration not stated) returned TDP-43 rescue inactive.
Cc1ccc(C2CC(c3cccs3)=NN2C(=O)CCl)cc1 (configuration not stated) was read as TDP-43 rescue 13µM*.
`COc1ccc(-n2nc(C(=O)NCC(=O)N3CCC(C)CC3)c3ccccc3c2=O)cc1Cl` gave TDP-43 rescue 18µM*.
`O=C(NCC1CC1)c1cccc2c(-c3ccc(F)c(F)c3)coc12` gave TDP-43 rescue 22µM*.
Screening O=C(N/N=C/c1ccccc1O)NC12CC3CC(CC(C3)C1)C2 returned TDP-43 rescue inactive.
Screening Cc1cc(C)cc(NC(=O)CNS(=O)(=O)c2ccc3nc(C)sc3c2)c1 returned TDP-43 rescue inactive.
`CCCOc1ccc(CNC(=O)c2cc3oc4ccccc4c3n2C)cc1` gave TDP-43 rescue inactive.
For Cn1c(SCC(=O)Nc2ccccc2)nnc1C(F)(F)F the results were TDP-43 rescue inactive.
`Cc1c(NC(=O)C(C)Oc2ccc(Br)cc2)c(=O)n(-c2ccccc2)n1C` (configuration not stated) gave TDP-43 rescue inactive.
Cc1cc(C)cc(-c2nnc(SCC(=O)NCC3CCCO3)o2)c1 (configuration not stated) was read as TDP-43 rescue inactive.
For C/C(=N\Nc1ccc(C(=O)O)cc1)c1ccc2c(c1)Nc1ccccc1S2 the results were TDP-43 rescue 11µM*.
`CC(=O)Nc1ccc(NC(=O)C2CCCCN2S(=O)(=O)c2ccc(C(C)(C)C)cc2)cc1` (configuration not stated) gave TDP-43 rescue inactive.
For COc1ccc(-c2noc(CN(C(=O)C(C)Oc3ccc(C)cc3)C(C)C)n2)cc1 (configuration not stated) the results were TDP-43 rescue 20µM*.
Cc1noc(C)c1C(=O)N1CCN(S(=O)(=O)c2cccc(Cl)c2Cl)CC1 was read as TDP-43 rescue inactive.
For NC(=S)N/N=C/c1ccc(C23CC4CC(CC(C4)C2)C3)cc1 the results were TDP-43 rescue 7.9µM*.
`COc1cc(/C=C(\C#N)C(=O)Nc2cccc3ncccc23)cc(OC)c1OC` gave TDP-43 rescue inactive.
For CN1CCC(C)(C(=O)Nc2ccc3c(c2)OCCO3)C1 (configuration not stated) the results were TDP-43 rescue inactive.
COc1ccc(Nc2nc3cc(-c4ccccc4C)sc3c(=O)n2C)cc1OC was read as TDP-43 rescue 20µM*.
For CN(C)c1ccc(CN(Cc2ccco2)C(=O)c2ccc(C(C)(C)C)cc2)cc1 the results were TDP-43 rescue inactive.
`OC[C@@H]1CN(Cc2cccc(C(F)(F)F)c2)C[C@H](n2cnc3c(NC4CC4)ncnc32)O1` gave TDP-43 rescue inactive.
For O=C(CN1C(=O)c2ccccc2S1(=O)=O)NC(Nc1ccccc1F)C(Cl)(Cl)Cl (configuration not stated) the results were TDP-43 rescue inactive.
COc1ccc(NC(=O)c2ccc(NC(=O)C3COc4ccccc4O3)cc2)c(OC)c1 (configuration not stated) was read as TDP-43 rescue inactive.
Screening Cc1cccc(C)c1C(O)c1ncc(-c2cccc(F)c2)[nH]1 (configuration not stated) returned TDP-43 rescue inactive.
`COc1ccc2c(c1)[nH]c1c(=O)n(CCN3CCOCC3)cnc12` gave TDP-43 rescue inactive.

Bioassay records from PubChem BioAssay.
